Drawing on PubChem BioAssay AID743445 (Broad Institute, 2014), this text covers inhibition for 57 compounds.

The whole screen tested about 310,000 compounds, of which about 1,700 (0.55%) were called active. This excerpt belongs to a sample that is enriched for actives. Unmarked numbers belong to inactive results. Rule as the data show it: active = inhibition above about 50%; inactive = the rest.

The target in the assay is Histone-lysine N-methyltransferase NSD2 (Homo sapiens) (UniProt O96028). Kind of assay: blockers of NSD2 lysine methylation activity – biochemical, AlphaScreen, single concentration, set 2, primary screen (AID 743445). The following applies: NSD2 peptide methylation, 120 min, at 12.5 µM, stronger effect = higher value. On the technique in general: In Alpha technology, singlet oxygen from a donor bead excites a nearby acceptor bead.
Chain of Histone-lysine N-methyltransferase NSD2 (Homo sapiens) (O96028 whole entry, looked up): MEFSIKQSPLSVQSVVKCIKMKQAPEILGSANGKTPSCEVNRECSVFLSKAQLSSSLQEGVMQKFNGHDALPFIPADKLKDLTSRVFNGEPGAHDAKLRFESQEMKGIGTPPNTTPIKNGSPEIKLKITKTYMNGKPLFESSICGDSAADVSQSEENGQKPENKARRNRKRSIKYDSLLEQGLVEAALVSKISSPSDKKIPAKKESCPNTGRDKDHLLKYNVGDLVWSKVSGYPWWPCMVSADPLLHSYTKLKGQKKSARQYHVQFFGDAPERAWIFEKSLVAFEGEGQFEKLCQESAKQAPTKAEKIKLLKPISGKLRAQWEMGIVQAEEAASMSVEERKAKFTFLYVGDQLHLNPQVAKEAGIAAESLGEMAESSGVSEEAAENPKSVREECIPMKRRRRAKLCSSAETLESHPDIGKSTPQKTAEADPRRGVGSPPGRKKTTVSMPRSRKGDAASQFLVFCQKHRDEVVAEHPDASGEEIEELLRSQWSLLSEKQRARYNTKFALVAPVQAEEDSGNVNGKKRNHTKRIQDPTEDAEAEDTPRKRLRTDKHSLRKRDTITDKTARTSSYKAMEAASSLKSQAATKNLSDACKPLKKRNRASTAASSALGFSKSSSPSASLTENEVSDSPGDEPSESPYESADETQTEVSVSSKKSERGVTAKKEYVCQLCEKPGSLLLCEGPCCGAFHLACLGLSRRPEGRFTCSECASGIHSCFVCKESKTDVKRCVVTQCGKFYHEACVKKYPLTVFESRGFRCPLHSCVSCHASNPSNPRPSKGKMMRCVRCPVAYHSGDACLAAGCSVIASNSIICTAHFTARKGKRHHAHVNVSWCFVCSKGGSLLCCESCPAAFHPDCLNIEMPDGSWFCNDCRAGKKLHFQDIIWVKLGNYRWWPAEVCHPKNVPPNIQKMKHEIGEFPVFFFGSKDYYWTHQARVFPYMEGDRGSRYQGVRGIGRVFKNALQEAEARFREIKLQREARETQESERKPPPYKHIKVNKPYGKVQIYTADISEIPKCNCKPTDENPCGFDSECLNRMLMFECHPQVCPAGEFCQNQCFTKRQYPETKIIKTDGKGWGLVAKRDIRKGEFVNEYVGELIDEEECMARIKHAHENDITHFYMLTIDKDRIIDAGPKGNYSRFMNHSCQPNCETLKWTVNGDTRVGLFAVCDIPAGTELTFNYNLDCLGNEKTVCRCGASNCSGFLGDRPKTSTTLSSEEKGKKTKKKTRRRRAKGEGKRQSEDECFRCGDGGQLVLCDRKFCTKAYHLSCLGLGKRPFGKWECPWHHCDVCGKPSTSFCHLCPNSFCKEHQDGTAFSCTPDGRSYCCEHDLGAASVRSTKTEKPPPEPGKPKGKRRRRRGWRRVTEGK
What is called inhibition is the change of the read-out against control, counted positive when it falls. For `O=C(Nc1ccc(Cl)cc1)C1Cc2c(-c3ccc4c(c3)OCO4)ccnc2O1` (configuration not stated), the inhibition was -1.29%. The result for `Cc1nn(-c2ccccc2)c(Cl)c1/C=N/NC(=O)c1nn(C)cc1[N+](=O)[O-]` reads 6.06%; that for `Oc1ccc(CNc2ccccc2O)cc1`, 85.7% (active). The result for `CSc1ccc(CN2CCC2(C)C(=O)Nc2ccc(C)c(O)c2)cc1` (configuration not stated) reads -2.34%; that for `COc1ccc(C(=O)CSc2nnc(-c3cnccn3)n2-c2ccc(C)cc2)cc1`, -4.12%. For `O=C(NC1=CC(=O)c2ccccc2C1=O)c1ccccc1`, the inhibition is 40.2%. The result for `Cc1cc(NS(=O)(=O)c2ccc(NC(=O)CSc3nnc(SCc4ccc(F)cc4)s3)cc2)nc(C)n1` reads 1.71%; that for `COc1cc(C(=O)OCc2ccc([N+](=O)[O-])cc2)cc(OC)c1OC`, -0.924%; that for `CCc1ccc(NC(=O)Cn2nnc(C(=O)NCc3ccc(OC)cc3)c2N)cc1`, -10.9%.

Turning to `CCNC(=O)C1(C)CCN(C(=O)c2ccccc2)C1` (configuration not stated), the inhibition is -2.2%.

Turning to `COc1ccc(C(C)NC(=O)C23CC4CC(CC(C4)C2)C3)cc1` (configuration not stated), the inhibition is 0.365%. The result for `COc1ccccc1-c1cc(NC(C)=O)c2ncc(-c3ccc(F)cc3)n2c1` reads -0.432%; that for `COC(=O)/C=C/C(=O)NCc1ccco1`, 0.685%. The result for `COc1ccccc1N(C)S(=O)(=O)c1ccc(C(=O)NC2CCCCCC2)cc1` reads 50.3% (active). In the case of `COc1ccc(/C=N/Nc2cc(N3CCOCC3)nc(C)n2)c(OC)c1` it was 7.29%; in that of `Cc1cccc(NC(=O)CSCC(=O)Nc2nnc(C3CC3)s2)c1`, 1.4%; in that of `Cc1c(CC(=O)N2CCN(C(=O)C3COc4ccccc4O3)CC2)c(=O)oc2c(O)c(O)ccc12` (configuration not stated), 125% (active). On to `O=C(O)c1ccccc1N=N/C(=N/Nc1cc(S(=O)(=O)O)ccc1O)c1ccccc1`, for which the inhibition is 70.7% (active). The result for `CCc1nc2c(OCCOc3ccccc3)cccn2c1N(C=O)Cc1ccc(OC)cc1` reads -1.53%. The result for `CN(C)C(=O)N1CCN(C(=O)[C@@H](Cc2ccccc2)NC(=O)[C@H]2O[C@@H](n3ccc(N)nc3=O)[C@H](O)[C@@H]2O)CC1` reads -3.38%. In the case of `CC(=O)Nc1ccc(S(=O)(=O)Nc2ccc(N3CCCCC3)cc2)cc1` it was 11.4%; in that of `CC(=O)Nc1ccc(S(=O)(=O)N2CCSCC2)cc1`, -0.875%.

For the compound `O=C(Cc1ccccc1)NC(=S)Nc1ccc(N2CCCCC2)cc1`, the inhibition was 0.281%.

For the compound `CC1(C)Cc2c(sc3nnn(Cc4ccc(Cl)cc4Cl)c(=O)c23)CO1`, the inhibition was 8.41%.

As to `Cc1ccc(CC2(C)C(=O)Nc3ccc(OC(F)(F)F)cc32)cc1` (configuration not stated), the inhibition is -1.93%. Turning to `Cc1ccc(-n2c(SCC(=O)Nc3ccc(S(=O)(=O)Nc4nccs4)cc3)nnc2-c2ccncc2)cc1`, the inhibition was 6.51%. On to `Cc1cc(C)cc(C(=O)NCCN2CCOCC2)c1`, for which the inhibition is 4.87%. Turning to `Cc1ccccc1-n1nc(C)c2cc(C(=O)NC3CC3)sc21`, the inhibition is 0.032%.

Regarding `C/C(=N\O)C1(C)N(O)C(C)(C)C(c2ccc(Br)cc2)=[N+]1[O-]` (configuration not stated), the inhibition was -1.39%.

Regarding `CC(C)NC(=O)C1(C)CCCCCN1C(=O)c1ccc(-c2ccccc2)cc1` (configuration not stated), the inhibition was -1.44%.

With `CCOc1ccc(CCN2C(=O)c3cccnc3C2=O)cc1OCC`, the inhibition was -2.42%.

As for `CN(C)S(=O)(=O)c1cccc(C(=O)N/N=C\c2ccco2)c1`, the inhibition was 3.26%.

Regarding `COc1ccc(-c2cc(-c3nnc(SCC(=O)Nc4cccc5ccccc45)n3N)[nH]n2)cc1`, the inhibition was -2.83%.

For `O=C(N/N=C/c1cccnc1)c1cc2ccccc2cc1O`, the inhibition was 4.16%.

`O=C(CCS(=O)(=O)c1ccccc1)Nc1ccc(Cl)c(Cl)c1`: the inhibition is -0.439%.

`O=C(Nc1ccc(N2CCOCC2)cc1)C1=COCCO1`: the inhibition was -0.182%. For `CCOC(=O)N1CCC(NC(=O)C(NS(=O)(=O)c2ccc3c(c2)CCN3C(=O)CC)C(C)C)CC1` (configuration not stated), the inhibition is 17.1%. In the case of `Cc1[nH][nH]c(=O)c1C(c1ccc(-c2ccc(Cl)cc2)o1)c1c(C)[nH][nH]c1=O` it was 105% (active). The result for `COC(=O)c1nc(NC(=O)c2ccc(F)cc2)n[nH]1` reads -3.85%; that for `Cc1cccc(N=Nc2c(C)[nH]n(-c3ccccc3)c2=O)c1`, 9.54%; that for `COC(=O)c1cc(S(=O)(=O)N2CCN(c3ccccc3C)CC2)cn1C`, 7.47%.

Regarding `CCOC(=O)c1c(C)[nH]c(C(=O)NCCN2CCOCC2)c1C`, the inhibition is 74.8% (active). Turning to `O=C(NNC(=O)c1ccc(Cl)nc1)c1ccc(Br)cc1`, the inhibition is 98.9% (active).

As to `CCOc1ccc(Oc2c(Cl)cnn(-c3ccc(C)cc3)c2=O)cc1`, the inhibition is -2.84%. On to `O=C(NCc1cccs1)C1CCCN(S(=O)(=O)c2ccc([N+](=O)[O-])cc2)C1` (configuration not stated), for which the inhibition is -2.05%.

Regarding `Cc1[nH]n(-c2ccccc2)c(=O)c1N=Nc1ccccc1C(=O)N1CCCCC1`, the inhibition is 56.8% (active).

Turning to `Cc1ccc(C(=O)Cn2cc([N+](=O)[O-])nc2C)cc1`, the inhibition was 55.2% (active). The result for `Nn1c(SCC(=O)N2c3ccccc3Sc3ccccc32)nnc1-c1n[nH]c2c1CCC2` reads 14.3%. On to `O=C(CSc1nc2ccccc2n1Cc1ccccc1Cl)N/N=C\c1c[nH]c2ccccc12`, for which the inhibition is 3%. In the case of `CCN1CCCC1Cn1cnc2c([nH]c3cc(OC)ccc32)c1=O` (configuration not stated) it was -4.76%; in that of `Fc1ccc2nc(COCc3nc4ccc(F)cc4[nH]3)[nH]c2c1`, -1.4%. For the compound `COc1ccc(-n2c(SCC(=O)Nc3ccc4c(c3)OCCO4)nnc2-c2ccc(Cl)cc2)cc1`, the inhibition was 3.06%. In the case of `CCN(CC)CCCC(C)n1c2nc(=O)[nH]c(=O)c-2nc2cc(Cl)ccc21` (configuration not stated), the inhibition was 187% (active).

As for `Cc1ccccc1NC(=O)Cn1nnc(-c2ccccc2F)n1`, the inhibition was -1.41%. In the case of `CC(C)(C)CC(=O)Nc1nc(C(N)Cc2ccc(C(F)(F)F)cc2)cs1` (configuration not stated), the inhibition was 14%. With `CCOc1ccc(C(CC(=O)O)NC(=O)C23CC4CC(CC(C4)C2)C3)cc1OC` (configuration not stated), the inhibition is 73.2% (active).

Regarding `COC(=O)c1ccccc1N=Nc1c(C)[nH][nH]c1=O`, the inhibition is 0.329%.
